Screening data: PubChem, several laboratories
Sampled rows, rich in hits. Any-hit rate of the full collection: about 9.7%.
WNV NS2B-NS3 inh – inhibitors of West Nile virus NS2B-NS3 protease. z-score (test concentration not listed). P06935. 65,000 compounds, 0.18% hits. AID 577. WNV NS2B-NS3 protease, fluorogenic substrate Ex360/Em465; stronger effect = lower value; in the data active means z-score below about -3
M1 ag – M1 muscarinic receptor agonism; CHO-M1 cells, Fluo-4 calcium fluorescence, agonist mode; stronger effect = higher value; B-score at 10 µM; 64,000 compounds, 3% hits; AID 626;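 active means fluorescence rise, raw or as B-score row- and column-corrected plate score, outside the 99.7% band of its plate's samples, either direction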
BAP1 inh – human BAP1 deubiquitinase inhibition. recombinant BAP1, Ub-AMC hydrolysis fluorescence kinetic; stronger effect = lower value. calls only at 20 µM. 72,000 compounds, 0.48% hits;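 active means activity remaining at or below 50% of control, provided the compound also passes the data quality filters; inactive means the rest, including low values that fail the filters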;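 further: 100% = DMSO wells rate and 0% = substrate alone blank rate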
Target sequence (Q92560 whole entry, looked up): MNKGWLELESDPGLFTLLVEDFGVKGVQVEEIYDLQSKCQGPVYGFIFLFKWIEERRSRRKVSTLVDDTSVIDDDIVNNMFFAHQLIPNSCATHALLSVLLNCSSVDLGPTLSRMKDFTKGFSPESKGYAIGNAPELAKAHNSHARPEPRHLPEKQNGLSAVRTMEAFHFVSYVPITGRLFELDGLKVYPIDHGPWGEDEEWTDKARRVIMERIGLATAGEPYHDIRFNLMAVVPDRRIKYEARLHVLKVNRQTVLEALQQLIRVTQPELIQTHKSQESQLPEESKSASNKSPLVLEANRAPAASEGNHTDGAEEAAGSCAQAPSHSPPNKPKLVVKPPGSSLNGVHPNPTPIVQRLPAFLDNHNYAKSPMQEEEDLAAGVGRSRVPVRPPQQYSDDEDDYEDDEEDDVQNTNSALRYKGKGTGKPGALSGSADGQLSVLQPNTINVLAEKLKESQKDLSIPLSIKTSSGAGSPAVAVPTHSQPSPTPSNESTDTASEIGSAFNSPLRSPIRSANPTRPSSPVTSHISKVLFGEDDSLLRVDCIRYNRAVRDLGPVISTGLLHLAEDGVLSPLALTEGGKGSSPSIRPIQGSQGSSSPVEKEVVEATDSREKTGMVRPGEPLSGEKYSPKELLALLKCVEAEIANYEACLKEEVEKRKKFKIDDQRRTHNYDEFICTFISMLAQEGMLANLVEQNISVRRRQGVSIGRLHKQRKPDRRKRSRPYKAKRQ
Fluor 339 460 – intrinsic fluorescence of library compounds, ex339/em460 – biochemical, MLSMR library, data from DPM-DC assay, artefact control, profiling panel; fluorescence fold increase at 10 µM; compound autofluorescence, ex339/em460 nm, NADH buffer; stronger effect = higher value; 1 = no-compound wells, NADH background; AID 709; 65,000 compounds, 5.5% hits;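 active means at 10 µM, mean starting fluorescence two-fold or more over control wells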;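 further: signal is the first read of a kinetic run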
Abs 340nm – compounds absorbing at 340 nm; fold change at 10 µM; compound absorbance at 340 nm, fold over control; 65,000 tested, under 10 active;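 active means at 10 µM dose, initial 340 nm absorbance at least 2 fold that of control wells; inactive means change under 2 fold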;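 further: initial absorbance extrapolated from kinetic A340 decline of NADH oxidation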
M1 antagonist – M1 muscarinic receptor (rat) antagonism | P08482 | CHO-M1 cells, Fluo-4 calcium, ACh EC80 antagonist mode; stronger effect = lower value | B-score at 10 µM | 64,000 compounds, 3.4% hits;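 active means calcium fluorescence response, raw or row-and-column corrected B-score, differing from the plate sample mean either way at a set confidence level, mostly lower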
M1 ag confirm – confirmation of rat M1 muscarinic receptor agonists; 1,700 compounds, 19% hits; shares compounds with M1 ag; CHO-M1 cells, Fluo-4 calcium fluorescence, agonist mode; actives lie on both sides; fluorescence change (max-min) at 10 µM;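 active means fluorescence change differs from the solvent-only DMSO control mean at a set confidence level in both duplicate runs; inconclusive means differs from solvent-only control mean in just one of two runs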;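 further: an EC20 dose of acetylcholine follows compound addition during the same imaging run; raw fluorescence intensity difference in instrument units with no normalization to controls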
M4 agonist ctr – activates rat M4 receptor in counter-screen for M1 agonists; AID 1741; CHO M4/Gqi5 cells, Fluo-4 calcium fluorescence, agonist mode; actives lie on both sides; 1,700 compounds, 9% hits; fluorescence change (max-min) at 10 µM; shares compounds with M1 ag;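 active means fluorescence change differing from the plate's solvent-only control wells at 99.7% confidence in both duplicates, whether higher or lower; inconclusive means differs from solvent controls in only one of two duplicates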
The depositor's hits bear a star; i = inactive; ? = inconclusive; nt = not tested or not shown.

SMILES	WNV NS2B-NS3 inh	M1 ag	BAP1 inh	Fluor 339 460	Abs 340nm	M1 antagonist	M1 ag confirm	M4 agonist ctr
Cc1ccccc1S(=O)(=O)Cc1ccc(C(=O)N2CC(C)CC(C)C2)o1 (stereo not given)	-0.48	-0.89	i	1.07	1.02	0.00806	nt	nt
c1ccc2c(c1)[nH]c1c(N3CCC4(CC3)OCCO4)ncnc12	-0.63	1.35	i	1.73	1.02	-1.34	nt	nt
CCOC(=O)C1CCN(c2nc(-c3ccccc3)nc3c2oc2ccccc23)CC1	0.01	5.84*	i	2.12*	1.01	0.0101	-14.5	-28.7
COc1ccccc1CCNC(=O)c1cnn2c(C(F)F)cc(C)nc12	0.12	2.48*	i	1.12	1.07	-0.534	-9.86	-34.3
c1ccc(CN2CCN(c3ncnc4c3[nH]c3ccccc34)CC2)cc1	-1.22	3.91*	i	1.38	1.01	-2.74*	-1.94	?
Cc1cc2oc(=O)cc(CN3CCCCC3)c2cc1C(C)C	0.32	11*	i	1.09	1	-0.0576	?	-22.2
COc1cc(CCC(=O)Nc2cc(Cl)ccc2N2CCN(C)CC2)cc(OC)c1OC	0.87	-0.0179	i	1.06	1.02	0.163	nt	nt
Cc1cccc2cc3c(NC(=O)C(C)C)nn(C)c3nc12	1.25	12.2*	i	1.66	1	-15.4*	-16.3	-51.7
COc1cc(C2CC(=O)c3c([nH]c(C(=O)OCCOC(C)C)c3C)C2)cc(OC)c1OC (stereo not given)	-0.74	3.23*	i	1.02	1.02	0.224	-33.3*	-19.9
Cc1cc2cc(CCNC(=O)c3ccc(S(=O)(=O)N4CCOCC4)cc3)c(=O)[nH]c2cc1C	0.17	6.66*	i	1.2	1.07	-1.91	?	-66.8
COc1ccc2oc(=Nc3ccccc3)c(C(=O)NC(C)=O)cc2c1	nt	nt	i	nt	nt	nt	nt	nt
C=CCOc1cccc(C2C(C(=O)c3ccc(C)o3)=C(O)C(=O)N2c2nccs2)c1 (stereo not given)	0.84	58.4*	i	1.18	1.08	0.334	834*	83.6*
COc1ccc(C(=O)c2c(C)oc3ccc(O)c(CN4CCOCC4)c23)cc1	1.83	0.0044	i	1.05	1.04	-0.865	nt	nt
CC(=O)N1CCc2cc(S(=O)(=O)NCCCOC(C)C)ccc21	-0.81	-2.12*	i	1.14	1.05	0.441	-9.78	?
CC1CCN(S(=O)(=O)c2ccc3c(c2)C(=O)c2cc(S(=O)(=O)N4CCC(C)CC4)ccc2-3)CC1	nt	nt	i	nt	nt	nt	nt	nt
Cc1cc(Nc2ccncc2)n2c(nc3ccccc32)c1C#N	nt	nt	i	nt	nt	nt	nt	nt
Cc1ccc2nc(/C(C#N)=N/O)[nH]c2c1	0.08	3.56*	i	1.01	1.04	1.24	?	-33
Cc1cccc(S(=O)(=O)Nc2nc3ccccc3nc2NCc2ccco2)c1	0.37	1.82	nt	1.73	1.15	-0.353	nt	nt
C1=CC2CC1CC2CN1CCN(c2ccccc2)CC1 (stereo not given)	0.15	6.44*	i	1.01	1.02	-1.45	?	-41.5
COc1cccc(CNn2c(-c3cccc(C)c3)nc3ccccc3c2=O)c1O	2.69	8.57*	i	1.03	1	-1.22	?	-42.9
CCC(CC)C(=O)NCCc1cc2cc(C)c(C)cc2[nH]c1=O	0.01	0.476	i	1.19	1.12	1.03	nt	nt
CCOc1cc(S(=O)(=O)NC2CCCC2)ccc1Cl	0.82	8.92*	i	1.02	1	-0.33	4.7	-12.9
O=c1oc2c3c4c(cc2c2c1CCC2)OCCN4CCC3	3.18	23.6*	nt	2.19*	1.05	-1.4	111*	92.7
Cc1ccc(/C=c2\sc3nc(-c4cccs4)nn3c2=O)o1	-0.89	45.7*	i	1.08	1.1	0.298	39.2	48.4
CN(C)c1nc(SCCOC(=O)COc2ccc(Cl)cc2Cl)nc(N(C)C)n1	-0.28	1.97*	i	1.11	1.01	-1.23	10.6	?
SMILES	WNV NS2B-NS3 inh	M1 ag	BAP1 inh	Fluor 339 460	Abs 340nm	M1 antagonist	M1 ag confirm	M4 agonist ctr
CC1CCc2nc3ccc(S(=O)(=O)N4CCC(C(=O)NC5CCCC5)CC4)cc3c(C(=O)O)c2C1 (stereo not given)	1.44	0.328	i	1.13	1.05	0.0499	nt	nt
O=C(COc1cccc(NC(=O)c2ccco2)c1)c1ccc(F)cc1	1.4	5.7*	i	1.15	1.07	-1.1	?	?
COc1ccc(-n2nnc3c(SCc4ccccc4)ncnc32)cc1	-0.11	2.77*	i	1.11	1.04	-0.362	-0.653	-22.3
O=C(c1ccco1)N1CCN(CC2CC3C=CC2C3)CC1 (stereo not given)	0.33	6.21*	i	1.01	1	-2.41*	?	-57.4
Cc1cc(C(=O)CSc2nnc(Nc3ccccc3)s2)c(C)n1CC1CCCO1 (stereo not given)	1.64	-0.311	i	1	1.04	-0.205	nt	nt
O=C(c1ccco1)N1CCN=C1SCc1ccccc1F	-0.16	-3.3*	i	1.14	1.04	1.11	-14.8	-29
CCc1ccccc1NS(=O)(=O)c1ccc(SC)cc1	-0.26	3.26*	i	1.08	0.98	-1.33	-22.2	-35.9
Cc1ccc(NC(=O)COC(=O)CCc2c[nH]c(=O)[nH]2)cc1	-0.34	7.3*	i	1.01	1	-0.0333	26.8	-1.31
COc1cccc(NC=C2C(=O)OC3(CCCCC3)OC2=O)c1	1.2	2.73*	nt	1.03	1.19	-0.462	-11.2	-44.4
O=C(COc1cccc(C(F)(F)F)c1)Nc1ncc(Cc2cccc(C(F)(F)F)c2)s1	nt	nt	i	nt	nt	nt	nt	nt
CC(=O)N1C(=O)C(=C2C=C(C)OC(C)=C2)c2ccccc21	2.43	28.4*	i	1.08	1.06	-0.844	?	52.4
O=c1[nH]cc(-n2c(=O)c3ccccc3c3ccccc3c2=O)c(=O)[nH]1	nt	nt	i	nt	nt	nt	nt	nt
Cc1ccccc1S(=O)(=O)Cc1ccc(C(=O)N2CCN(c3cccc(C)c3C)CC2)o1	-0.07	9.65*	i	1.06	0.99	-0.631	?	-31.3
CCC(C)n1c(N)nc2c1c(=O)[nH]c(=O)n2C (stereo not given)	nt	nt	i	nt	nt	nt	nt	nt
COc1ccc(CCNc2oc(Cc3ccccc3)nc2C#N)cc1OC	1.37	6.5*	i	1.07	1.01	-0.386	-30.7*	?
COc1ccc(C(=O)CSc2nc(SC)ns2)cc1OC	-0.4	-2.84*	i	1.12	1.12	-0.727	-17.4	-25
COC(=O)c1ccccc1NC(=O)COc1ccccc1	0.5	-0.0601	i	1.11	0.99	-0.37	nt	nt
